# Where “and” joins values, the source holds several entries; their conditions need not be identical. Equal values may be shown once. A number with no mark means an inactive call. Records with an inconclusive call do not appear. Entries that show only a call come without a potency. Calls of active or inactive are those of the source. Unless noted, calls come from the whole dose curve; as a rule, active = well fitted curve in the direction sought with a large enough effect in the repeat runs; inconclusive = weak or mixed curves; inactive = no such curve, though single readings can be large; an effect the other way counts as inactive or inconclusive.
# Experiments:
# [1] = qHTS assay to test for compound auto fluorescence at 535 nm (green) in HEK293 cells (AID 720680)
# [2] = qHTS assay to test for compound auto fluorescence at 460 nm (blue) in HEK293 cell free culture (AID 720681)
# In short: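 Compounds were added to cell-free DMEM with 10% FBS and fluorescence read directly. The blue channel used 405 nm excitation and 460 nm emission, with triamterene as the reference fluorophore.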
# [3] = qHTS assay to test for compound auto fluorescence at 535 nm (green) in HEK293 cell free culture (AID 720682)
# In short: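 DMEM + 10% FBS, cell-free; cpd or DMSO pinned in; Ex485/Em535 read; output as fluorescein-equivalent signal.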
# [4] = qHTS assay to test for compound auto fluorescence at 590 nm (red) in HEK293 cell free culture (AID 720683)
# In short: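 Cell-free wells of DMEM with 10% FBS received compound, and intrinsic fluorescence was read at excitation/emission 540/590 nm. Values expressed as equivalence to Rose Bengal sodium.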
# [5] = qHTS assay to test for compound auto fluorescence at 590 nm (red) in HepG2 cell free culture (AID 720684)
# In short: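 Compound was pinned into wells holding MEM with 10% FBS and no cells, and red fluorescence was read at Ex/Em 540/590 nm. Signal is expressed as auto fluorescence equivalency relative to Rose Bengal sodium.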
# [6] = qHTS assay to test for compound auto fluorescence at 460 nm (blue) in HepG2 cell free culture (AID 720685)
# In short: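 Compound (23 nL) or DMSO pinned into cell-free MEM with 10% FBS; blue fluorescence read at 405/460 nm excitation/emission, expressed as auto-fluorescence equivalency to triamterene.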
# [7] = qHTS assay to test for compound auto fluorescence at 535 nm (green) in HepG2 cell free culture (AID 720686)
# [8] = qHTS assay to test for compound auto fluorescence at 460 nm (blue) in HepG2 cells (AID 720687)
# In short: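 HepG2 cells in MEM with 10% FBS, attached overnight at 37 C, were exposed to compound or DMSO for 1 hr at 37 C, 5% CO2. Blue fluorescence was read at 405/460 nm, with triamterene as reference fluorophore.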
# [9] = qHTS assay to identify small molecule antagonists of the glucocorticoid receptor (GR) signaling pathway - cell viability counter screen (AID 720693); note: nearly all actives have a fitted effect of over 55% in size
# [10] = qHTS assay for identifying genotoxic compounds that show differential cytotoxicity against isogenic chicken DT40 cell lines with known DNA damage response pathways - wild type cell line (AID 743012); note: nearly all actives have a fitted effect of over 60% in size
# In short: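 Using parental DT40 (300 cells/well), compounds delivered in DMSO incubate 40 h at 37 C/5% CO2. CellTiter-Glo reagent then stands 30 min at room temperature, and luminescence gives cell viability.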
# [11] = qHTS assay for identifying genotoxic compounds that show differential cytotoxicity against isogenic chicken DT40 cell lines with known DNA damage response pathways - Rev3 mutant cell line (AID 743014); note: nearly all actives have a fitted effect of over 55% in size; note: potency is the fitted concentration of half-maximal effect
# [12] = qHTS assay for identifying genotoxic compounds that show differential cytotoxicity against isogenic chicken DT40 cell lines with known DNA damage response pathways - Rad54/Ku70 mutant cell line (AID 743015); note: nearly all actives have a fitted effect of over 60% in size; note: potency is the fitted concentration of half-maximal effect
# [13] = biological target: Androgen receptor (Homo sapiens) (UniProt P10275); assay: qHTS assay to identify small molecule antagonists of the androgen receptor (AR) signaling pathway (AID 743035; active = well fitted inhibition curve with a large enough effect in the signal ratio in the repeat runs, not every such curve was filed as active; the % refers to the signal ratio)
# Androgen receptor (Homo sapiens), sequence (P10275 whole entry, looked up): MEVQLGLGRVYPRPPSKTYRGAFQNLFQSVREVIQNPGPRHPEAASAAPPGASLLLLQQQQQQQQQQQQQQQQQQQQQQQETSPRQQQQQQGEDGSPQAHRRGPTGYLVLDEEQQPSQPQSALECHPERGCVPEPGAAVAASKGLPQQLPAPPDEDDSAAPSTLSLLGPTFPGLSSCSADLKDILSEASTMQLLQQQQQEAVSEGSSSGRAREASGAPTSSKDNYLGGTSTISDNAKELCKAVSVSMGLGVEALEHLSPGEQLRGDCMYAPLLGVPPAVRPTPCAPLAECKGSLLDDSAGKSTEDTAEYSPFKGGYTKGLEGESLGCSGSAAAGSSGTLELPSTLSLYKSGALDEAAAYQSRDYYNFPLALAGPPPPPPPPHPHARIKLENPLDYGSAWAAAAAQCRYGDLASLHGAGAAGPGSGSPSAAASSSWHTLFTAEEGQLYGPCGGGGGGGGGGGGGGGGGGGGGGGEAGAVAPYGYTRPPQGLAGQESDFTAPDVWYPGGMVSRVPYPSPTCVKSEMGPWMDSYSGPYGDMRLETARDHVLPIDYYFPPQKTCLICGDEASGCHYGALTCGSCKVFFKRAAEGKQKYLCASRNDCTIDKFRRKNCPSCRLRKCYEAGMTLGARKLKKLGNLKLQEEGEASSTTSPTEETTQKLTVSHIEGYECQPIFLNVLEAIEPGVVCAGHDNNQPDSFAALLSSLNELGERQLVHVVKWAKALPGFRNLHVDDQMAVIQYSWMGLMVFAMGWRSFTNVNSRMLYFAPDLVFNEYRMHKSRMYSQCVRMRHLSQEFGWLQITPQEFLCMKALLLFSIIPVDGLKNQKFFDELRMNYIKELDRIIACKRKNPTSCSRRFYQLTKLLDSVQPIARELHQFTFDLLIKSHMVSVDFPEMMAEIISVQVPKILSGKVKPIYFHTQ
# In short: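 Using qHTS, AR-UAS-bla GripTite HEK293 cells received compound, then R1881, and were cultured 16 h at 37C/5% CO2 before a 2 h room-temperature LiveBLAzer B/G FRET substrate step and fluorescence measurement.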
# [14] = biological target: Androgen receptor (Homo sapiens) (UniProt P10275); assay: qHTS assay to identify small molecule agonists of the androgen receptor (AR) signaling pathway (AID 743036; active = well fitted activation curve with a large enough effect in the signal ratio in the repeat runs, with a control signal flat, not every such curve was filed as active; the % refers to the signal ratio)
# In short: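 Screening used 2,000 AR-bla HEK293 cells per well, treated 16 h at 37C with test compounds in DMSO alongside positive and DMSO-only controls; beta-lactamase activity was then read by LiveBLAzer B/G FRET fluorescence after 2 h at room temperature.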
# [15] = biological target: Androgen receptor (Homo sapiens) (UniProt P10275); assay: qHTS assay to identify small molecule agonists of the androgen receptor (AR) signaling pathway using the MDA cell line (AID 743040; note: nearly all actives have a fitted effect of over 20% in size)
# In short: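 MDA-kb2 breast carcinoma cells carrying MMTV-luciferase (responsive to AR and GR), plated 5 h then treated 16 h with compounds at 37C, 0% CO2. Read-out was ONE-Glo luminescence after 30 min at room temperature.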
# [16] = qHTS assay to identify small molecule antagonists of the androgen receptor (AR) signaling pathway using the MDA cell line - cell viability counter screen (AID 743041; note: nearly all actives have a fitted effect of over 45% in size)
# In short: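 MDA-kb2 AR-luc cells (MMTV-luciferase, AR/GR responsive) treated with compounds plus R1881 agonist for 16 h at 37C. CellTiter-Fluor added at 15.5 h; fluorescence read after 30 min in the same wells.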
# [17] = biological target: Androgen receptor (Homo sapiens) (UniProt P10275); assay: qHTS assay to identify small molecule antagonists of the androgen receptor (AR) signaling pathway using the MDA cell line (AID 743042; note: nearly all actives have a fitted effect of over 55% in size)
# In short: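 MDA-kb2 breast carcinoma cells carrying MMTV-luciferase (AR/GR responsive) were co-treated with compounds and the agonist R1881 for 16 h at 37C. Inhibition read as ONE-Glo luminescence; CellTiter-Fluor fluorescence measured in parallel for cytotoxicity.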
# [18] = qHTS assay to identify small molecule antagonists of the androgen receptor (AR) signaling pathway - cell viability counter screen (AID 743033; note: nearly all actives have a fitted effect of over 45% in size)
smiles,measurement,setting,value
Cc1ccc(N)nc1,outcome,[1],inactive
same,outcome,[2],inactive
same,outcome,[3],inactive
same,outcome,[4],inactive
same,outcome,[5],inactive
same,outcome,[6],inactive
same,outcome,[7],inactive
same,outcome,[8],inactive
same,outcome,[9],inactive
same,Potency,[10],inactive
same,Potency,[11],inactive
same,Potency,[12],inactive
same,outcome,[13],inactive
same,outcome,[14],inactive
same,outcome,[15],inactive
same,outcome,[16],inactive
same,outcome,[17],inactive
CC[C@@]1(c2ccccc2)NC(=O)N(C)C1=O,outcome,[1],inactive
same,outcome,[2],inactive
same,outcome,[3],inactive
same,outcome,[4],inactive
same,outcome,[5],inactive
same,outcome,[6],inactive
same,outcome,[7],inactive
same,outcome,[8],inactive
same,outcome,[9],inactive
same,Potency,[10],inactive
same,Potency,[12],inactive
same,outcome,[18],inactive
same,outcome,[16],inactive
CCCCCCCOC(C)=O,outcome,[1],inactive
same,outcome,[2],inactive
same,outcome,[3],inactive
same,outcome,[4],inactive
same,outcome,[5],inactive
same,outcome,[6],inactive
same,outcome,[7],inactive
same,outcome,[8],inactive
same,outcome,[9],inactive
same,Potency,[10],inactive
same,Potency,[11],inactive
same,Potency,[12],inactive
same,outcome,[16],inactive
C[C@]12C=CC(=O)C=C1[C@@H](F)C[C@@H]1[C@@H]2[C@@H](O)C[C@@]2(C)[C@H]1CC[C@]2(O)C(=O)CO,outcome,[1],inactive
same,outcome,[2],inactive
same,outcome,[3],inactive
same,outcome,[4],inactive
same,outcome,[5],inactive
same,outcome,[6],inactive
same,outcome,[7],inactive
same,outcome,[8],inactive
same,outcome,[9],inactive
same,Potency,[11],18.8 µM (active)
same,Potency,[12],23.7 µM (active) and 26.6 µM (active)
same,outcome,[18],inactive
same,outcome,[16],inactive
CCCCCC(=O)CC,outcome,[1],inactive
same,outcome,[2],inactive
same,outcome,[3],inactive
same,outcome,[4],inactive
same,outcome,[5],inactive
same,outcome,[6],inactive
same,outcome,[7],inactive
same,outcome,[8],inactive
same,outcome,[9],inactive
same,Potency,[10],inactive
same,Potency,[12],inactive
same,outcome,[18],inactive
same,outcome,[16],inactive
CN(C)CCc1c[nH]c2ccc(CS(=O)(=O)N3CCCC3)cc12,outcome,[1],inactive
same,outcome,[2],inactive
same,outcome,[3],inactive
same,outcome,[4],inactive
same,outcome,[5],inactive
same,outcome,[6],inactive
same,outcome,[7],inactive
same,outcome,[8],inactive
same,outcome,[9],inactive
same,Potency,[10],inactive
same,Potency,[12],inactive
same,outcome,[16],inactive
COC(=O)c1c(C)cc(O)c(C)c1O,outcome,[1],inactive
same,outcome,[2],inactive
same,outcome,[3],inactive
same,outcome,[4],inactive
same,outcome,[5],inactive
same,outcome,[6],inactive
same,outcome,[7],inactive
same,outcome,[8],inactive
same,outcome,[9],inactive
same,Potency,[11],54.5 µM (active)
same,Potency,[12],61.1 µM (active)
same,outcome,[18],inactive
same,outcome,[16],inactive
CCCCc1ccc(Cl)cc1,outcome,[1],inactive
same,outcome,[2],inactive
same,outcome,[3],inactive
same,outcome,[4],inactive
same,outcome,[5],inactive
same,outcome,[6],inactive
same,outcome,[7],inactive
same,outcome,[8],inactive
same,outcome,[9],inactive
same,Potency,[11],inactive
same,Potency,[12],inactive
same,outcome,[18],inactive
same,outcome,[16],inactive
CCCCCCC(=O)c1ccccc1,outcome,[1],inactive
same,outcome,[2],inactive
same,outcome,[3],inactive
same,outcome,[4],inactive
same,outcome,[5],inactive
same,outcome,[6],inactive
same,outcome,[7],inactive
same,outcome,[8],inactive
same,outcome,[9],inactive
same,Potency,[10],inactive
same,outcome,[18],inactive
same,outcome,[16],inactive
CC1=C(O)C(=O)CO1,outcome,[1],inactive
same,outcome,[2],inactive
same,outcome,[3],inactive
same,outcome,[4],inactive
same,outcome,[5],inactive
same,outcome,[6],inactive
same,outcome,[7],inactive
same,outcome,[8],inactive
same,outcome,[9],inactive
same,Potency,[11],inactive
same,Potency,[12],inactive
same,outcome,[18],inactive
same,outcome,[16],inactive
CCCCCCCC(=O)N(C)C,outcome,[1],inactive
same,outcome,[2],inactive
same,outcome,[3],inactive
same,outcome,[4],inactive
same,outcome,[5],inactive
same,outcome,[6],inactive
same,outcome,[7],inactive
same,outcome,[8],inactive
same,outcome,[9],inactive
same,Potency,[11],inactive
same,Potency,[12],inactive
same,outcome,[18],inactive
same,outcome,[16],inactive
C[C@@H]1CC[C@@]2(OC1)O[C@H]1C[C@H]3[C@@H]4CC[C@H]5C[C@@H](O)CC[C@]5(C)[C@H]4CC(=O)[C@]3(C)[C@H]1[C@@H]2C,"fluorescence, % of fluorescein",[1],-0.0442% [at 18.6 µM]
same,"fluorescence, % of fluorescent control",[2],0.012% [at 18.6 µM]
same,activity change,[3],-0.0372% [at 18.6 µM]
same,"fluorescence, % of fluorescent control",[4],0.195% [at 18.6 µM]
same,"fluorescence, % of Rose Bengal",[5],0.0999% [at 18.6 µM]
same,"fluorescence, % of fluorescent control",[6],0.0653% [at 18.6 µM]
same,"fluorescence, % of fluorescein control",[7],0.0232% [at 18.6 µM]
same,"fluorescence, % of fluorescent control",[8],-0.13% [at 18.6 µM]
same,outcome,[9],inactive
same,Potency,[10],inactive
same,Potency,[11],inactive
same,Potency,[12],inactive
same,outcome,[16],inactive
NNC(=O)OCc1ccccc1,outcome,[1],inactive
same,outcome,[2],inactive
same,outcome,[3],inactive
same,outcome,[4],inactive
same,outcome,[5],inactive
same,outcome,[6],inactive
same,outcome,[7],inactive
same,outcome,[8],inactive
same,outcome,[9],inactive
same,Potency,[10],inactive
same,Potency,[11],inactive
same,Potency,[12],inactive
same,outcome,[13],inactive
same,outcome,[14],inactive
same,outcome,[15],inactive
same,outcome,[16],inactive
same,outcome,[17],inactive
O=C(O)Cc1c(Cl)ccc(Cl)c1Cl,outcome,[1],inactive
same,outcome,[2],inactive
same,outcome,[3],inactive
same,outcome,[4],inactive
same,outcome,[5],inactive
same,outcome,[6],inactive
same,outcome,[7],inactive
same,outcome,[8],inactive
same,outcome,[9],inactive
same,Potency,[11],inactive
same,Potency,[12],inactive
same,outcome,[18],inactive
same,outcome,[16],inactive
O=C(c1ccccc1)c1cccc(O)c1,outcome,[1],inactive
same,outcome,[2],inactive
same,outcome,[3],inactive
same,outcome,[4],inactive
same,outcome,[5],inactive
same,outcome,[6],inactive
same,outcome,[7],inactive
same,outcome,[8],inactive
same,outcome,[9],inactive
same,Potency,[10],inactive
same,Potency,[11],inactive
same,Potency,[12],inactive
same,outcome,[18],inactive
same,outcome,[16],inactive
same,outcome,[17],inactive
CC1(C)CC(N)CC(C)(C)N1,outcome,[1],inactive
same,outcome,[2],inactive
same,outcome,[3],inactive
same,outcome,[4],inactive
same,outcome,[5],inactive
same,outcome,[6],inactive
same,outcome,[7],inactive
same,outcome,[8],inactive
same,outcome,[9],inactive
same,Potency,[10],inactive
same,Potency,[11],inactive
same,Potency,[12],inactive
same,outcome,[16],inactive
COC(=O)N/N=C/c1c[n+]([O-])c2ccccc2[n+]1[O-],outcome,[1],inactive
same,outcome,[2],inactive
same,outcome,[3],inactive
same,outcome,[4],inactive
same,outcome,[5],inactive
same,outcome,[6],inactive
same,outcome,[7],inactive
same,outcome,[8],inactive
same,outcome,[9],inactive
same,Potency,[10],inactive
same,outcome,[18],inactive
same,outcome,[16],inactive
C[C@@H](CN1CC(=O)NC(=O)C1)N1CC(=O)NC(=O)C1,outcome,[1],inactive
same,outcome,[2],inactive
same,outcome,[3],inactive
same,outcome,[4],inactive
same,outcome,[5],inactive
same,outcome,[6],inactive
same,outcome,[7],inactive
same,outcome,[8],inactive
same,outcome,[9],inactive
same,Potency,[10],inactive
same,Potency,[11],inactive
same,outcome,[18],inactive
same,outcome,[13],inactive
same,outcome,[14],inactive
same,outcome,[15],inactive
same,outcome,[16],inactive
same,outcome,[17],inactive

# — PubChem BioAssay (Tox21)
